The source of these data is PubChem BioAssay (Tox21).

SMILES strings stand for the structures. Values without a mark were called inactive. Where a call stands in place of a potency, no number is given. Activity calls are given as the source filed them. Calls come from the whole dose curve.
Potency is the fitted concentration of half-maximal effect.

This assay deals with Acetylcholinesterase (Homo sapiens) (UniProt P22303). In words: Acetylcholinesterase (AChE) small molecule antagonists: enzyme-based qHTS assay (AID 1347397). Note: nearly all actives have a fitted effect of over 55% in size. To be noted: Potency: AChE enzyme activity inhibition; outcome: AChE enzyme activity inhibition; series mostly up to 115 µM. From the text: National Center for Advancing Translational Sciences [NCATS]
Acetylcholinesterase (Homo sapiens), sequence (P22303 whole entry, looked up): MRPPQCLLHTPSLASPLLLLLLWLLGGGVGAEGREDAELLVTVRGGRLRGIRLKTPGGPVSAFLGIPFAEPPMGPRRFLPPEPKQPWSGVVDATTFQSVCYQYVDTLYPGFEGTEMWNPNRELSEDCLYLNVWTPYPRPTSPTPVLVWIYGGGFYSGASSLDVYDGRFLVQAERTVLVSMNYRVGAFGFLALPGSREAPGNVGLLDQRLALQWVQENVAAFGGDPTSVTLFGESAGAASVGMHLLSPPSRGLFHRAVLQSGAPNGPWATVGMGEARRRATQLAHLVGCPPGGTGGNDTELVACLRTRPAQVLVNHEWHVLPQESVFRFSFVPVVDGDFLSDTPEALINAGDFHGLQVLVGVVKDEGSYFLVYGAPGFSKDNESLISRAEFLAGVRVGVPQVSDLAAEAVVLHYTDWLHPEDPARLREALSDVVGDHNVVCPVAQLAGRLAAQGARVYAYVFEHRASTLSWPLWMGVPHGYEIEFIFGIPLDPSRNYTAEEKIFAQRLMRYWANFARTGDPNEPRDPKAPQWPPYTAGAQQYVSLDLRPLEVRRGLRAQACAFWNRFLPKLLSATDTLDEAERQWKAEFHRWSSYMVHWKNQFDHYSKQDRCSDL
Division of Preclinical Innovation [DPI]
U.S. Environmental Protection Agency [EPA]
National Institutes of Environmental Health Sciences [NIEHS]
National Toxicology Program [NTP]
U.S. Food and Drug Administration [FDA]
Acetylcholinesterase (AChE) is the primary cholinesterase in the body that hydrolyzes a key neurotransmitter, acetylcholine. Inhibition of AChE activity can lead to neurotoxicity. The known inhibitors include organophosphorous pesticides (OP), chemical warfare agents, drugs, and various phytochemicals.
An enzyme-based assay with the recombinant human AChE and Amplite Colormetric acetylcholinesterase assay kit (AAT Bioquest, Sunnyvale, CA) was used to evaluate the chemicals in the Tox21 10K library that inhibit AChE activity. The assay uses 5, 5-dithiobis-(2-nitrobenzoic acid) (DTNB) to quantify the thiocholine produced from the hydrolysis of acetylthiocholine by AChE.
Tox21 Assay Protocol Summary:
For the enzyme-based AChE assay, recombinant human AChE (50 mU/mL) in 4 uL/well was dispensed into black, clear-bottom 1536-well plates using a Multidrop Combi dispenser (Thermo Scientific, MA). Then, 23 nL of compound or DMSO (vehicle control) was transferred into the assay plates by a Pintool Station (Wako Automation, CA). The plates were incubated for 30 min at room temperature, followed by the addition of 4 uL of colorimetric detection cocktail solution (DTNB, acetylthiocholine) into each well using a Flying Reagent Dispenser (Beckman Coulter, CA) and then 10 min incubation at room temperature.
Regarding `O=C(Cl)c1cc(Cl)cc(Cl)c1`, the Potency entry is “inactive”.

Take `CC1CCC(C(C)CS)CC1S` (stereo not given): the Potency entry is “inactive”. The same measure, in the same setting: next, `O=[N+]([O-])c1cc[n+]([O-])cc1`: “inactive”.

For `CC(C)=NNC(N)=S`, the Potency result is “inactive”. Turning to `OCC(O)CS` (stereo not given), the Potency result was “inactive”.

`CN(C)CCCCl`: the Potency result was “inactive”. Take `CCCCCCCCCO`: the Potency result is “inactive”. Still for that read-out and setting: the value for `CCNc1nc(N)nc(Cl)n1` was “inactive”; that for `O=Cc1c2ccccc2c(Cl)c2ccccc12` was “inactive”; that for `CC(C)CC(=O)C1C(=O)c2ccccc2C1=O` was “inactive”. The same measure, in the same setting: the value for `CC(C)(C)c1ccc(CCC=O)cc1` was “inactive”; that for `CC1=NN(c2ccc(S(=O)(=O)O)cc2)C(=O)C1` was “inactive”. On the same count and under the same terms, the value for `NC(CSCC(=O)O)C(=O)O` (stereo not given) was “inactive”; that for `O=C(O)CCC(=O)C(=O)O` was “inactive”; that for `CC(=O)OC/C=C(C)/C=C/C=C(C)/C=C/C1=C(C)CCCC1(C)C` was “inactive”. Turning to `Cc1nc2c([nH]1)c(=O)n(C)c(=O)n2Cc1ccco1`, the Potency result is “inactive”. As to `CCn1cc(C(=O)O)c(=O)c2cnc(N3CCCC3)nc21`, the activity change, negative = inhibition was 0.534% [at 10.5 µM].

Turning to `CCCCCCCCCCCCc1ccc(O)cc1`, the Potency is 63.3 µM (active). Same read-out and setting: the value for `O=C(O)c1ccc(OCCCOc2ccc(C(=O)O)cc2)cc1` was “inactive”.

Consider `CN(C)[C@@H]1C(=O)C(C(=O)NCN2CCCC2)=C(O)[C@@]2(O)C(=O)C3=C(O)c4c(O)cccc4[C@@](C)(O)C3C[C@@H]12` (stereo not given in full), for which the Potency entry is “inactive”. `C=COCC(C)C`: the Potency result is “inactive”. Regarding `CCCCCCCCS(=O)(=O)O`, the Potency result was “inactive”.

Regarding `CCCCCCCCCC(=O)OC`, the Potency result was “inactive”.

On to `N[C@@H](CCC(=O)Nc1ccc([N+](=O)[O-])cc1)C(=O)O`, for which the Potency entry was “inactive”. On to `CCC(=O)CC(C)CC` (stereo not given), for which the activity change, negative = inhibition was 1.36% [at 0.435 µM]. In the case of `CSc1cnccn1`, the Potency entry was “inactive”.

As to `CC(=O)O[C@H](CC(=O)[O-])C[N+](C)(C)C`, the Potency result is “inactive”. For `Cc1ccc(S(=O)(=O)O)cc1C`, the Potency entry is “inactive”. Turning to `O=C(O)c1snc(Cl)c1Cl`, the Potency result is “inactive”. Same read-out and setting: next, `O=C1c2ccccc2C(=O)c2c(O)ccc(O)c21`: “inactive”; `CCn1c2ccccc2c2cc([N+](=O)[O-])ccc21`: “inactive”; `COC(=O)c1ccc(C)cc1C1=NC(C)(C(C)C)C(=O)N1` (stereo not given): “inactive”. As for `Oc1ccc(Oc2ccccc2)cc1`, the Potency result was “inactive”.

Take `COCC(C)O` (stereo not given): the Potency entry is “inactive”. The same measure, in the same setting: the value for `CCCCC(CC)COC(=O)CC#N` (stereo not given) was “inactive”; that for `CCN[C@H]1CN(CCCOC)S(=O)(=O)c2sc(S(N)(=O)=O)cc21` was “inactive”. Same read-out and setting: next, `FC(F)(F)C(Cl)Br` (stereo not given): “inactive”; `Clc1cc(Cl)nc(Cl)n1`: “inactive”. On the same count and under the same terms, the value for `Cc1ccc(Cl)c(N)c1Cl` was “inactive”. `O=C(O)c1ccc(-n2nc(-c3ccccc3O)nc2-c2ccccc2O)cc1`: the Potency result was “inactive”.
